SMILES strings stand for the structures. Results filed as inconclusive are left out. A call without a number means that no potency is given here. The source made the active and inactive calls. The call rests on the fitted dose curve; in most records, active means well fitted activation curve with a large enough effect; inconclusive means small, poorly fitted or top-dose-only effect; inactive means flat fitted curve, though single readings scatter. Bridge positions count the residues as written; N and C are the ends. Square brackets hold non-standard residues; d marks the D form. Side chains are listed from the residue outwards. Peptide text beside a SMILES is read from it. * marks the point of attachment. ξ: configuration not given here. Phg(4-OMe) = COc1ccc([C@H](N)C(=O)O)cc1; d(aIle) = CC[C@H](C)[C@@H](N)C(=O)O; d(aThr) = C[C@@H](O)[C@@H](N)C(=O)O; NMeF = CN[C@@H](Cc1ccccc1)C(=O)O; Isobutyryl = CC(C)C(=O)*; ξL = CC(C)CC(N)C(=O)O
Potency means the concentration at half of the fitted maximal effect.

A short description of the test: HEK293 24hr Apoptosis Induction qHTS against the NCATS CANVASS Library (AID 1347359). The settings on record: HEK293 caspase-3/7 activation, Caspase-Glo luminescence; series mostly up to 46.1 µM. An excerpt: Natural products and their derivatives continue to be wellsprings of nascent therapeutic potential. However, many laboratories have limited resources for biological evaluation, leaving their previously isolated or synthesized compounds largely or completely untested. To address this issue, the Canvass library of natural products was assembled (https://tripod.nih.gov/canvass), in collaboration with academic and industry researchers, for quantitative high-throughput screening (qHTS) across a diverse set of cell-based and biochemical assays. The pure (>85% purity by liquid chromatography/mass spectrometry [LC/MS]) Canvass library of 346 natural products were submitted by 45 academic laboratories and companies around the world. We collected pure natural products to circumvent deconvolution and structure elucidation due to time and resource limitations. The library was formatted into 1536-well plates and evaluated in 50 qHTS (in an 11-pnt concentration series) bioassays with broad scope of disease-relevant mechanisms. The resulting data set from 50 different assays was then systematically analyzed to identify overall trends and specific natural products with interesting biological activities. Reported herein are the results of each individual qHTS and their corresponding assay protocol. The Caspase-Glo (R) (Promega) is a homogeneous, luminescent assay that measures caspase activity. The detection substrate contains tetrapeptide sequence DEVD in an "add-mix-measure" format. The reagent generates a luminescent signal produced by a thermostable luciferase. The luminescence is proportional to the amount of caspase activity in the assay reaction. National Center for Advancing Translational Sciences (NCATS), Rockville, MD National Institute of Health (NIH), Bethesda, Maryland
Cancer Cell Apoptosis Assay 1. In a 1536 well, white solid bottom tissue culture plates (Corning 7494), HEK293 cancer cells in DMEM + 10% FBS + 1% P/S media were dispensed in each well at a final concentration of 500 cells / well (5uL volume) using the Multidrop Combi (Thermo Fisher Scientific) dispenser. 2. Compounds were pin transferred (~23nL volume) via Wako Pin-tool (Wako Automation, Richmond VA) equipped with a 1536 pin head. The assay plates were treated with compounds in a concentration series with a final concentration range of […] to 103uM. 3. Doxorubicin was used as a control in a 16pnt titration (1mM; 1:2 dilution; 16-points; n = 2; column 3, rows 1 - 32) and was pin transferred via Wako Pin-tool equipped with a 1536 pin head. The final concentration range of doxorubicin is 0.1nM - 4uM. 4. The assay plates were incubated for 24 hours at 37 degrees C/5% CO2/95% Rh. 5. 3uL Caspase-Glo 3/7 (R) (Promega) detection reagent was then added to the assay plates (columns 2 - 48, rows 1 - 32) and incubated at room temperature, covered from light, for 15 min. 6. Luminescence signal was acquired via the ViewLux plate reader (PerkinElmer) using a clear filter, 20 second exposure and 2x binning settings.
`C=C[C@@](C)(O)CC[C@@H]1[C@@]2(C)CCCC(C)(C)[C@@H]2CC[C@@]1(C)O`: the Potency entry is “inactive”.
The same measure, in the same setting: the value for `CN1CC[C@@]2([C@@]34CCN(C)[C@@H]3Nc3ccccc34)c3ccccc3N[C@@H]12` was “inactive”; that for `C/C(=C\[C@H](C)C(=O)C[C@H](O)CC1CC(=O)NC(=O)C1)[C@@H]1OC(=O)CCCC/C=C/C[C@@H](O)[C@@H]1C` was “inactive”; that for `COc1c(O)cc2c(c1O)C(=O)c1c(coc1C)C2=O` was “inactive”.
Regarding `CC[C@H](O)CCCCC[C@@H]1NC(=O)[C@H]2CCCCN2C(=O)[C@H]([C@H](C)CC)NC(=O)[C@H](Cc2cn(OC)c3ccccc23)NC1=O`, the Potency entry is “inactive”.
Same read-out and setting: the value for `COc1cc2ccc(=O)oc2c(O)c1O[C@@H]1O[C@H](CO)[C@@H](O)[C@H](O)[C@H]1O` was “inactive”.
`COc1cc(C2OCC3C(c4ccc(O)c(OC)c4)OCC23)ccc1O` (stereo not given): the activation was 6.68% [at 9.19 µM] (inactive).
Turning to `CC(C)=CCC[C@]12c3cc4c(cc3CC[C@@]1(C)[C@H](C)CC[C@@H]2O)[nH]c1ccccc14`, the Potency entry was “inactive”.
On to `CC[C@H](C)[C@H]1NC(=O)[C@@H](NC(=O)C(C)C)[C@@H](C)OC(=O)[C@H](COC(=O)CNC(C)=O)NC(=O)[C@@H]([C@@H](C)O)NC(=O)[C@H](Cc2ccccc2)N(C)C(=O)[C@H](c2ccc(OC)cc2)NC1=O` (Isobutyryl-T[d(aIle)][Phg(4-OMe)][NMeF][d(aThr)]S([Gly-Ac]); ester 1-C), for which the Potency entry was “inactive”.
For `CC(C)[C@@H]1CC(=O)c2coc3c2[C@H]1C[C@@H](C)C3=O`, the Potency entry was “inactive”.
Same read-out and setting: under `C/C(=C\[C@@H](C)CC/C=C/CC/C=C/C(=O)O)[C@H](O)[C@H](C)C(=O)CCCC1CC(=O)NC(=O)C1` stands “inactive”; under `CO[C@H]1/C=C/CCCCC(=O)O[C@@H](/C(C)=C/[C@H](C)C(=O)C[C@H](O)CC2CC(=O)NC(=O)C2)[C@@H](C)C1`, “inactive”; under `C[C@]12CC[C@]3(C1)[C@H](CC2=O)C[C@@H](OC(=O)c1ccccc1)[C@H]1[C@](C)(C(=O)O)CCC[C@@]13C`, “inactive”.
On the same count and under the same terms, the value for `C=C[C@@]1(C)CC[C@@H]([C@H](C)C(=O)/C=C/C(C)(C)O)O1` was “inactive”; that for `C=C1C[C@H]2O[C@@H]3[C@@H]4[C@H](CC[C@@](C)(O)[C@@H]42)[C@H](C)COC3(C)[C@@H](OC(=O)CCCCCCC)CC1=O` (stereo not given in full) was “inactive”; that for `O=C1c2c(O)cc(O)cc2OC(c2ccc(O)cc2)C1O` (stereo not given) was “inactive”.
Same read-out and setting: under `CC[C@@H](c1cc(OC)c(OC)cc1OC)[C@H](C)[C@@H](/C(C)=C/c1cc(OC)c(OC)cc1OC)c1cc(OC)c(OC)cc1OC` stands “inactive”.
On to `CO[C@@H](C[C@@H](C)[C@@H](O)/C=C/C=C/CNC(=O)C(C)(C)[C@H](O)\C(C)=C/C=C\C=C\Cc1cnco1)[C@]1(O)[C@@H](C)C(=O)N(C)[C@@]12COC2=O`, for which the Potency entry is “inactive”.
On the same count and under the same terms, under `CC[C@@H]1[C@H](C)[C@H](c2cc(OC)c(OC)cc2OC)[C@@H](C)[C@H](c2cc(OC)c(OC)cc2OC)[C@]12C=C(OC)C(=O)C=C2OC` stands “inactive”; under `O=c1cc(-c2ccc(O)c(O)c2)oc2cc(O[C@@H]3O[C@H](CO)[C@@H](O)[C@H](O)[C@H]3O)cc(O)c12`, “inactive”; under `C=C[C@]1(C)CC[C@@H]([C@H](C)C(=O)/C=C/C(C)(C)O)O1`, “inactive”.
On to `COc1ccc([C@@H]2c3cc4c(cc3C(=O)C(C)C2C)OCO4)cc1OC` (stereo not given in full), for which the Potency result was “inactive”.
On the same count and under the same terms, the value for `C[C@@]1(CCC(=O)Nc2c(O)ccc(C(=O)O)c2O)C(=O)C=C[C@]23C[C@H]4C[C@H](O[C@@]4(C)C2)C31` (stereo not given in full) was “inactive”; that for `COC1C(C)OC(OCC23C[C@@H]4[C@H](C)CC[C@H]4C4(C=O)CC2C=C(C(C)C)C34C(=O)O)[C@@H](O)[C@H]1O` (stereo not given in full) was “inactive”; that for `C=C(C)C(=O)O[C@H]1C[C@@]2(C)OC(=CC2=O)/C(C)=C\[C@H]2OC(=O)C(=C)[C@H]12` was 2.96 µM (active).
On the same count and under the same terms, under `CCC(=O)CCCCC[C@@H]1NC(=O)[C@H]2CCCCN2C(=O)[C@H](C(C)C)NC(=O)[C@H](Cc2cn(OC)c3ccccc23)NC1=O` stands “inactive”.
On the same count and under the same terms, the value for `COC12OC1(C13OC1(OC)C(=O)c1cc4cc(C)oc(=O)c4c(O)c1C3O)C(O)c1c(cc3cc(C)oc(=O)c3c1O)C2=O` (stereo not given) was “inactive”; that for `CC[C@@H](C)[C@H]1NC(=O)C(CC(C)C)NC(=O)[C@@H](CC(C)C)NC(=O)[C@H](Cc2c[nH]c3ccccc23)NC(=O)CNC(=O)[C@@H](CC(N)=O)NC1=O` (stereo partly drawn) (cyclo(GW[dL][ξL][dI][dN])) was “inactive”; that for `CC[C@H]1[C@@H](C)[C@@H](c2cc(OC)c(OC)cc2OC)[C@H](C)[C@@H](c2cc(OC)c(OC)cc2OC)[C@@]12C=C(OC)C(=O)C=C2OC` was “inactive”.
For `O=C1CCC(=O)N(O)CCCCCNC(=O)CCC(=O)N(O)CCCCCNC(=O)CCC(=O)N(O)CCCCCN1`, the Potency result was “inactive”.
Still for that read-out and setting: under `C=CC(C)(C)C(=O)[C@@H](C)[C@@H]1CC[C@@](C)(C=C)O1` stands “inactive”.
On the same count and under the same terms, under `COc1ccc([C@@H]2c3cc4c(cc3C[C@H](C)C2C)OCO4)cc1OC` (stereo not given in full) stands “inactive”; under `C/C=C(/C)c1c(Cl)c(O)c(C)c2c1Oc1c(Cl)c(O)c(Cl)c(C)c1C(=O)O2`, “inactive”.
The same measure, in the same setting: the value for `CCC(C)=C1OC(=O)[C@H](C)[C@H](O)[C@H](Cc2cccnc2)NC(=O)C(NC(=O)c2ncccc2O)C(C)OC1=O` (stereo not given in full) was “inactive”; that for `CC1=C2CC[C@]3(C)[C@H](CC=C4[C@@H]5CC(C)(C)CC[C@@H]5C(=O)[C@H](O)[C@]43C)[C@@]2(C)C=C(O)C1=O` was “inactive”.
On to `C[C@H]1C=C[C@H]2CCCC[C@@H]2[C@H]1C(=O)[C@H]1CC2=C(C(=O)O)CCN2C1=O`, for which the Potency entry is “inactive”.
Same read-out and setting: the value for `COc1ccc2[nH]c3c(c2c1)CCN1C[C@H]2C[C@@H](OC(=O)c4cc(OC)c(OC)c(OC)c4)[C@H](OC)[C@@H](OC)[C@H]2C[C@H]31` was “inactive”.
Still for that read-out and setting: under `C/C(=C\CC[C@@H](C)[C@H]1CC[C@]2(C)C3=CCC4C(C)(C)[C@@H](O)C[C@@H](O)[C@]4(C)C3[C@H](O)C[C@@]12C)CO` (stereo not given in full) stands “inactive”; under `CC(C)[C@]12CC[C@@]3(C)[C@H](C)CC[C@H](O)[C@@]3(CC1)c1cc3c(cc12)[nH]c1ccccc13`, “inactive”.
`COc1ccc([C@@H]2CC(=O)c3c(cc(O)c(C/C=C(\C)CCC=C(C)C)c3O)O2)cc1`: the activation is 2.74% [at 9.19 µM] (inactive).

Values taken from PubChem BioAssay (NCATS).
